Sampled rows, rich in hits. Any-hit rate of the full collection: about 12%.
ROMK primary: ROMK potassium channel modulators, primary screen, cell-based, thallium flux, MLSMR library | ATP-sensitive inward rectifier potassium channel 1 (Homo sapiens), P48048 | Tet-inducible ROMK, thallium flux fluorescence; actives lie on both sides | B-score at 10 µM | 130,000 tested, 2% active;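 active = signal ratio slope over the read window, or its plate-corrected B-score, at least 3 SD from the plate mean, either direction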;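 note: B-score of the F/F0 ratio slope over 7 to 12 s after thallium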
Target sequence (P48048 whole entry, looked up): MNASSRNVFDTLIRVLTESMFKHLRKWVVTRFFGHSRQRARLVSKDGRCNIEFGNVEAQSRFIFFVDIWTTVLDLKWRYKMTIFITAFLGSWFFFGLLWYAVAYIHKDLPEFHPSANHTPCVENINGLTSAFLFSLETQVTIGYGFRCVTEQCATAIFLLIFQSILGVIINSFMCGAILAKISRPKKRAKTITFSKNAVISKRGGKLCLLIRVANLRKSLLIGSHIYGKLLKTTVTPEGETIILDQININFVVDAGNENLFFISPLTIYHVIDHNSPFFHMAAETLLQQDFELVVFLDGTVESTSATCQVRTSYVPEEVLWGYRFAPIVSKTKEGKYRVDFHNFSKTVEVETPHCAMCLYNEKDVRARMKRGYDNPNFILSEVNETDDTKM
Lmaj promast: Leishmania major promastigote growth inhibition, primary screen. AID 1063, 2008. Leishmania major promastigotes, resazurin fluorescence viability. inhibition, % at 10 µM. 200,000 tested, 9% active; in the data active = inhibition above about 50%;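 note: promastigotes grown with compound for 44 hours at 28 °C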
m-calpain inh: inhibitors of pig calpain II, primary screen, biochemical, fluorogenic peptide substrate, 1536-well. 220,000 tested, 0.37% active. purified calpain II, 30 min. inhibition, % at 16 µM;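 active = inhibition above about 50%, limit read from the data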
Cl transport mod: KCC2 cotransporter modulators, thallium flux, primary screen, cell-based, HEK293 KCC2, FluoZin-2 fluorescence, MLSMR; 190,000 tested, 2.2% active; B-score of Tl+ flux slope (higher = more flux/activation; lower = inhibition) at 10 µM; AID 1456, 2008; Solute carrier family 12 member 5 (Homo sapiens), Q9H2X9; KCC2 cells, thallium flux FluoZin-2 fluorescence;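 active = thallium flux slope and its plate-corrected score both differing from the plate sample mean at a set confidence after two filtering rounds, in either direction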;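 note: slope of fluorescence scaled to starting intensity during 10 to 20 s after thallium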
WT yeast gro inh: growth inhibition of WT strain, primary screen, mitochondrial fusion inhibitor project, WT and mutant strains, chemical genetic. 190,000 tested, 2.1% active. inhibition, % at 10 µM. mitochondrial fusion phenotypic screen. AID 1362, 2008; in the data active = inhibition above about 58%; tested in S. cerevisiae
ROMK retest: ROMK channel modulator hit retest, confirmation, cell-based, thallium flux, duplicate, resupplied hits | shares compounds with ROMK primary | fluorescence ratio; stronger effect = lower value | normalized thallium flux (F/F0 slope) at 10 µM | 3,000 tested, 54% active | AID 1917, 2009;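 active = Flux at 10 µM at least 3 SD below or above vehicle control mean in one or both replicates; inconclusive = no clear call, values can overlap the other calls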
A number is an active result; n = inactive; u = inconclusive; x = not tested or not shown.

SMILES	ROMK primary	Lmaj promast	m-calpain inh	Cl transport mod	WT yeast gro inh	ROMK retest
O=C(CSc1nc(-c2ccccc2)nc2c1Cc1ccccc1O2)Nc1ccc(C(=O)O)cc1	n	n	n	n	n	x
CCOc1ccc(N(CC(=O)N2CCN(c3ccccc3)CC2)S(=O)(=O)c2c(C)noc2C)cc1	x	n	n	x	n	n
CCOc1cc(/C=C(/NC(C)=O)C(=O)O)cc(Cl)c1OCc1ccc(Br)cc1	x	x	n	n	x	x
CCCCN(CC)C(=O)CSc1nc2c(sc(=S)n2-c2ccc(OCC)cc2)c(=O)[nH]1	2.8	n	n	n	n	u
COC(=O)[C@@H]1C[C@@]2(O)[C@@H](O)[C@@H](O)[C@@H](O)C[C@H]2N1Cc1ccc(C(F)(F)F)cc1	x	x	n	n	x	n
COc1ccc(OC)c(-c2cc(C3CCN(c4ncccc4[N+](=O)[O-])CC3)[nH]n2)c1	x	n	n	n	n	x
O=c1oc2ccccc2c(Nc2ccccc2O)c1[N+](=O)[O-]	n	n	n	n	n	x
Cc1ccc(-c2nn3c(C)nnc3s2)cc1NCc1c(F)cccc1Cl	x	n	n	n	n	n
CCn1cc(S(=O)(=O)N2CCN(Cc3ccc(F)cc3)CC2)cn1	-23	n	n	n	n	n
C=CCC1(Cl)C(=O)C(Cl)=C(N2CCN(C)CC2)C1(OC)OC (centres undefined)	x	x	n	n	x	x
O=C(NCC1CCCO1)c1ccc2c(=O)n(Cc3cccc(Br)c3)c(=S)[nH]c2c1 (centres undefined)	n	n	n	n	n	x
Fc1cccc(-c2oncc2-c2nnnn2-c2ccc(Cl)cc2)c1	-7.45	n	n	n	n	n
COCC1CCCCN1Cc1cn(-c2ccccc2)nc1-c1ccc2c(c1)OCO2 (centres undefined)	-3.42	n	n	n	n	0.065
CC1(N(O)/C=C2\C=CC=CC2=O)CCCCC1=O (centres undefined)	n	x	n	n	x	x
CCC(c1nnnn1Cc1ccc(F)cc1)N1CCN(C2CCCCC2)CC1 (centres undefined)	-3	n	n	x	n	u
COc1ccc(/C(C)=C2\SC(=S)N(CCC(=O)O)C2=O)cc1	3.1	n	n	x	n	n
O=C(c1ccco1)c1nnn(Cc2ccccc2)c1-c1ccccc1	x	n	n	n	n	x
OCCNc1ncnc2c1c(-c1ccccc1)c(-c1ccccc1)n2Cc1ccco1	n	n	n	n	n	x
CCOC(=O)Cn1nc(-c2ccccc2)c2ccccc2c1=O	4.06	n	n	x	x	n
CCOC(=O)CSc1nnc(CNC(=O)c2cccs2)n1-c1cc(C)ccc1C	x	n	n	n	n	x
O=C(N/N=C/c1cccs1)c1cc(-c2ccncc2)nc2ccccc12	4.2	n	n	n	n	n
CCOc1ccc(N2C(=O)CC(N3CCN(C4CCc5ccccc5C4)CC3)C2=O)cc1 (centres undefined)	-2.13	n	n	x	n	0.0643
N#CC1=C(N)C(C#N)(C#N)C(c2cccnc2)C2COCC=C12 (centres undefined)	-6.1	n	n	n	n	0.057
O=S(=O)(Nc1nc2ccccc2nc1Cl)c1ccc(Cl)cc1	n	n	n	n	n	x
COc1ccc(C(=O)Cn2nnc(-c3ccccc3NC(=O)C(F)(F)F)n2)cc1	2	n	n	n	n	n
SMILES	ROMK primary	Lmaj promast	m-calpain inh	Cl transport mod	WT yeast gro inh	ROMK retest
N#Cc1sc2nc(-c3ccccc3)cc(C(F)(F)F)c2c1N	-4.4	n	n	n	n	0.063
COC(C[C@@H]1O[C@@H]1[C@@H](O)[C@@H](C)OCc1ccccc1)OC	x	x	n	n	x	x
COc1ccc(CNC(=O)COC(=O)c2cncc(Br)c2)cc1	n	n	n	n	n	n
O=C1N=C2SCCN2/C1=C\c1ccc(Cl)cc1	-7.6	n	n	n	n	0.047
N#Cc1sc2nc3c(cc2c1N)CCCC3	n	n	n	n	n	0.1
COc1ccc2c(C#N)c3ccccn3c2c1	-3.07	n	n	n	n	0.045
Cc1ccc(C)c(/C=C(\C(=O)O)c2ccc(S(=O)(=O)N3CCCCC3)s2)c1	n	n	n	n	n	x
CC(Sc1nnc2ccccn12)C(=O)NCc1ccc2c(c1)OCO2 (centres undefined)	n	n	n	n	n	x
Cc1ccc(C)c(NC(=O)CC(NCCCN2CCOCC2)C(=O)O)c1 (centres undefined)	x	n	x	n	x	x

Bioassay records as filed in PubChem.
